This is a sample that favours compounds with a hit; in the whole collection about 1.4% have one here.
AmpC inh no detg: AmpC beta-lactamase inhibition without detergent. P00811. AmpC nitrocefin hydrolysis, absorbance 480 nm, 0.0001% Triton. Potency, µM (top dose mostly 57.1 µM), usual class: inhibitors. actives 0.52% (n = 330,000); also: nearly all actives have a fitted effect of over 20% in size
Target sequence (P00811 whole entry, looked up): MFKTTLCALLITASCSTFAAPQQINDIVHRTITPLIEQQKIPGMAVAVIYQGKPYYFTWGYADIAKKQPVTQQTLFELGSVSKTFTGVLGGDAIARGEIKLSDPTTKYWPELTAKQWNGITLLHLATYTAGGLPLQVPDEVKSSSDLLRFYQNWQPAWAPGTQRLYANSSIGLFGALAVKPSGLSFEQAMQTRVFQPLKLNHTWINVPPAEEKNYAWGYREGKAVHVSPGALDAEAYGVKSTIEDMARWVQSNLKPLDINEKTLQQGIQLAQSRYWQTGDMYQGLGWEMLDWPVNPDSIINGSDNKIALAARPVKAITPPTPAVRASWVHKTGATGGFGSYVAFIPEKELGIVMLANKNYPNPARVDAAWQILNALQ
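20 mM phosphate pH 7.0 + 0.01% (detergent screen) or 0.0001% Triton X-100; 5.3 nM AmpC reagent; cpd preinc 15 min RT; nitrocefin (800 uM stock) to start; A480 q20 s × 4 min; Activity was normalised to no-enzyme and no-compound control wells.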
Vaccinia Venus: inhibitors of vaccinia virus (Venus reporter); Vaccinia virus Venus reporter expression, fluorescence; Potency, µM (top dose mostly 36.5 µM), actives largely listed as inhibitors; actives 0.46% (n = 330,000); calls by dose curve; tested in A549 cells; also: nearly all actives have a fitted effect of over 30% in size
SARS PLpro yeast: blocks SARS-CoV papain-like protease in a yeast assay. S. cerevisiae expressing SARS-CoV PLpro, growth rescue. Potency, µM (titrated, usually from 32.9 µM), actives largely listed as activators. AID 485353. actives 0.19% (n = 330,000); calls by dose curve; also: nearly all actives have a fitted effect of over 55% in size
AmpC inh detg: AmpC beta-lactamase inhibition with detergent present | AmpC hydrolysis of nitrocefin, absorbance 480 nm, 0.01% Triton | P00811 | Potency, µM (highest dose often 114 µM), usual class: inhibitors | actives 0.041% (n = 370,000) | AID 485294; also: nearly all actives have a fitted effect of over 25% in size
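AmpC (5.3 nM in the dispensed reagent) in 20 mM phosphate pH 7.0 with 0.01% (detergent screen) or 0.0001% Triton X-100 was preincubated with compounds for 15 min at room temperature. Nitrocefin was then added from an 800 uM solution, and hydrolysis was followed at 480 nm.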
VACV mCherry inh: inhibitors of vaccinia virus infection (mCherry reporter signal); Vaccinia virus mCherry reporter infection, fluorescence; Potency, µM (titrated, usually from 36.5 µM), hits mostly inhibitors; actives 0.63% (n = 310,000); calls by dose curve; tested in A549 cells; also: nearly all actives have a fitted effect of over 35% in size
AMA1-RON2 inh: disrupts binding of P. falciparum AMA1 to RON2 | AlphaScreen AMA1-biotinylated RON2 peptide binding | Potency, µM (titrated, usually from 58.2 µM), most hits filed as inhibitors | actives 0.2% (n = 360,000) | AID 720542; also: nearly all actives have a fitted effect of over 45% in size
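AMA1 (3D7) with his tag at 25 nM final met compounds first, then biotinylated RON2 peptide at 25 nM; detection used donor plus acceptor beads, 10 µg/mL apiece, read by AlphaScreen after 30 min at room temperature.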
Hits are given with their value; - = inactive; ? = inconclusive; . = no result given; [ ] = remark or other dose. Unless noted, calls follow the shape of the dose curve; as a rule, active = well fitted curve in the direction sought with a large enough effect; inconclusive = small, poorly fitted or top-dose-only effect, or another doubt; inactive = no such curve, though single readings can be large; an effect the other way counts as inactive or inconclusive.

SMILES | AmpC inh no detg | Vaccinia Venus | SARS PLpro yeast | AmpC inh detg | VACV mCherry inh | AMA1-RON2 inh
Cc1cccc(C(=O)Nc2ccc(NC(=O)c3ccccc3)cc2)c1 | - | - | - | - | - | -
COC(=O)CN1C(=O)CSc2ccc(S(=O)(=O)Nc3c(C)cc(C)cc3C)cc21 | . | - | . | - | - | .
O=C1NC(=O)C(=Cc2ccccc2[N+](=O)[O-])C(=O)N1 | . | - | . | . | - | -
CN1CCN(c2cc(N3CCc4ccccc4C3)c(F)cc2[N+](=O)[O-])CC1 | - | ? | - | ? | 10µM | ?
Cc1[nH]n(-c2ccccc2)c(=O)c1/C=N/NC(=O)c1cccc([N+](=O)[O-])c1 | - | - | - | - | . | ?
CCOC(=O)C1CCCN(S(=O)(=O)c2ccc(Cl)nc2)C1 (stereo not drawn) | - | ? | - | ? | 14µM | -
CCCCOc1ccc(N2C(=O)CC(N(O)c3ccccc3)C2=O)cc1 (stereo not drawn) | - | - | - | - | - | -
Cc1cc(C)nc(SSc2nc(C)cc(C)n2)n1 | ? | - | - | 79µM | - | -
CC1OC(OC2C=C3CCC4C(CCC5(C)C(c6ccc(=O)oc6)CCC45O)C3(C)CC2)C(O)C(OC2OC(CO)C(O)C(O)C2O)C1O (stereo not drawn) | . | 0.0032µM | . | . | 0.28µM | -
O=Nc1c(O)n(Cc2ccc(Cl)c(Cl)c2)c2ccccc12 | 2.51µM | . | - | - | . | -
C/C(CC(=O)Nc1ccc(Cl)c(C(F)(F)F)c1)=N\NC(=O)c1ccccc1O | ? | ? | - | - | 10µM | -
C/C(=N\NC(=O)c1c[nH]c2ccccc12)c1ccccn1 | - | ? | - | - | 10µM | -
CCS(=O)(=O)c1nc2ccccc2n1CC(=O)Nc1ccccc1C(=O)OC | . | - | . | - | - | .
Cc1cccc(NC(=O)c2c(F)c(F)c(F)c(F)c2F)c1 | - | - | - | - | - | -
CC1CCCCC1NC(=O)NC(=O)COC(=O)c1nccnc1N (stereo not drawn) | - | - | - | . | - | -
CCc1cc(=O)oc2cc(C)c(CN3CCCC3)c(O)c12 | 11µM | . | - | ? | . | 12µM
COc1cccc(CC2(CO)CCCN(Cc3ccc(C)s3)C2)c1 (stereo not drawn) | - | - | - | - | - | -
CCN(Cc1ccccc1)c1cc2c(c3c1ccn3C)C1CCC2C1 (stereo not drawn) | . | - | . | . | - | 20µM
O=C(NCCc1nc2ccccc2n1CCOc1ccccc1)C1CCCCC1 | . | - | . | . | - | .
COc1ccccc1-n1ncc2c(=O)[nH]c(SCC(=O)Nc3ccc(Cl)cc3)nc21 | . | - | . | - | - | .
O=C(N/N=C\c1ccc(Cl)s1)c1ccc(Cn2cccn2)o1 | - | - | - | - | - | -
CCOC(=O)CCC(=O)N1CCNC(=O)C1 | 11µM | - | - | - | - | -
CC(C)C[C@@H](CN1CCC[C@@H]1CN1C(=S)NC[C@@H]1Cc1ccccc1)N1C[C@H](Cc2ccc(O)cc2)N(CC2CCCCC2)C1=S | . | - | . | . | - | -
O=C(OCn1ncc(Br)c(Br)c1=O)c1ccc(F)cc1 | - | 10µM | - | - | 11.2µM | -
O=[N+]([O-])c1cccc2c(N3CCCC3)ccnc12 | - | 7.1µM | - | - | ? | -
SMILES | AmpC inh no detg | Vaccinia Venus | SARS PLpro yeast | AmpC inh detg | VACV mCherry inh | AMA1-RON2 inh
Cc1nc2ncccn2c1-c1csc(Nc2ccccc2)n1 | - | ? | - | - | - | -
O=C(CSc1nnc(SCc2ccccc2)s1)N/N=C/C=C/c1ccco1 | 11µM | - | - | ? | - | -
CC(C)=CCC/C(C)=C/CNC(=O)C[C@H]1C[C@H](C(=O)N2CCOCC2)[C@@]2(C)c3[nH]c4cc(-c5ccco5)ccc4c3CCN2C1=O | - | 11µM | - | . | ? | ?
Cc1ccc(-n2nnnc2Sc2ccc(S(=O)(=O)NCCN(C)C)cc2[N+](=O)[O-])cc1 | - | 11µM | ? | - | ? | -
CC1CN(CN2C(=O)c3ccccc3C2=O)CC(C)O1 (stereo not drawn) | 5.62µM | . | - | - | . | -
COc1ccc(-n2c(CNC(=O)c3ccc(OC)cc3OC)nnc2SC)cc1 | . | - | . | . | - | .
C=C1C(=O)[C@]23C[C@H]1CCC2[C@]1(C)C(=O)CC[C@@](C)(C(=O)O)C1C[C@@H]3O (stereo partly drawn) | . | ? | . | . | ? | -
COc1cc(-c2nc3n(n2)C(c2ccc(F)cc2)C(C(N)=O)=C(C)N3)cc(OC)c1OC (stereo not drawn) | . | - | . | - | - | .
CC(=O)C(=Nc1ccccc1Cl)NNc1ccc(Cl)cc1 | - | - | - | - | - | 20µM
O=C(OCc1ccccc1)c1ccccc1 | . | - | . | . | - | -
O=C1c2cccnc2-c2ncccc21 | - | - | - | ? | - | -
COc1cc(NC(=O)c2ccc([N+](=O)[O-])o2)ccc1NC(=O)c1cccs1 | - | 10µM | - | - | 10µM | -
Cc1ccccc1Nc1cc2ccccc2c(=O)[nH]1 | - | 10µM | - | ? | . | -
COc1ccc(N/N=C(/C(C)=O)N2CCCc3ccccc32)cc1 | - | ? | - | - | ? | 16µM
Cc1cccc(NCc2ccc(O)c3ncccc23)c1C | - | - | - | - | - | -
Cc1ccc(NC(=S)Nc2ccccn2)c(C)c1 | - | - | - | - | - | -
NC(=S)N=Nc1c(O)[nH]c2ccccc12 | - | ? | ? | ? | 13µM | -
CCC1(C2CCN(C(=O)c3ccc(C)c(C)c3)CC2)NC(=O)N(CCc2scnc2C)C1=O (stereo not drawn) | . | - | . | . | - | .
Cc1cc(OCCn2cc(/C(N)=N/O)c3ccccc32)ccc1Cl | 16µM | ? | - | ? | ? | -
Cc1ccc(NCc2ccncc2)c(Br)c1 | - | - | - | - | - | ?
Cc1[nH]c2ccccc2c1/C=C/c1nc2ccccc2c(=O)[nH]1 | - | ? | - | - | 13µM | -
NS(=O)(=O)c1ccc(NC(=O)/C=C/c2cn(-c3ccccc3)nc2-c2cccc(Cl)c2)cc1 | 2.5µM | ? | - | - | - | -
COc1cc2c(cc1NC(=O)c1ccc(C(C)(C)C)cc1)CCCC2 | - | - | - | - | 10µM | -
COCCCNC(=O)c1ccc2c(c1)N(Cc1ccccc1)C(=O)c1ccccc1S2 | . | - | . | - | - | .
CN(CCc1ccccc1)C(=O)c1ccc(NC(=O)Cc2ccc(NC(=O)C3CCCN(C(=O)C4CCC4)C3)cc2)cc1 (stereo not drawn) | . | ? | . | . | 10µM | -
NS(=O)(=O)c1ccc(NC(=O)c2ccc(S(=O)(=O)N3CCc4ccccc43)cc2)cc1 | 17.8µM | ? | - | - | ? | -
O=C1CCCC2=C1C(c1cccs1)Nc1ccc3ncccc3c12 (stereo not drawn) | - | . | - | - | . | -
